Measured values published in PubChem BioAssay AID651725 (National Center for Advancing Translational Sciences (NCATS), 2012).
About 2,000 (0.56%) of roughly 360,000 compounds were called active. Roughly 2% stayed inconclusive and do not appear here. The list comes from a sample in which actives are over-represented; it also holds similar structures and randomly drawn compounds. Unmarked numbers belong to inactive results. Rule as the data show it: active = activity change below about -65%; inconclusive = mostly about -30% to -63%; inactive = weaker than that.

The compounds below were run against Homeobox protein SIX1 (Homo sapiens) + Protein phosphatase EYA2 (Homo sapiens) (UniProt Q15475+O00167) (assay: qHTS Assay for Inhibitors of the Six1/Eya2 Interaction). Settings: AlphaScreen GST-Six1/His-Eya2 binding, biochemical; stronger effect = lower value.
Sequence of Homeobox protein SIX1 (Homo sapiens) + Protein phosphatase EYA2 (Homo sapiens) (O00167 whole entry, looked up): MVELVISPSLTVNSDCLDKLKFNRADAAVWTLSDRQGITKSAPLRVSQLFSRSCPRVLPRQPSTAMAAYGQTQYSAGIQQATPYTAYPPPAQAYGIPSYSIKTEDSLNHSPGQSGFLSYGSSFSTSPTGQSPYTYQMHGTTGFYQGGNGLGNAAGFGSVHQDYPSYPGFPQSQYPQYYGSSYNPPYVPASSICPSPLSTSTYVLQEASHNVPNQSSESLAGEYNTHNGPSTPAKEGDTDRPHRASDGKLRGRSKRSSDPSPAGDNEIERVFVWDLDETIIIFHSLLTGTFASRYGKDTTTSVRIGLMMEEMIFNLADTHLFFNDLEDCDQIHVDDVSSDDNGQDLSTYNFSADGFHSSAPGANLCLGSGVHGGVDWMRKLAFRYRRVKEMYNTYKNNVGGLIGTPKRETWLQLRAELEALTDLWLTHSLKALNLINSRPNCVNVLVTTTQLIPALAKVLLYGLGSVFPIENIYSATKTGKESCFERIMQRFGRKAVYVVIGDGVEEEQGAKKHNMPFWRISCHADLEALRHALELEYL
Sequence of Homeobox protein SIX1 (Homo sapiens) + Protein phosphatase EYA2 (Homo sapiens) (Q15475 whole entry, looked up): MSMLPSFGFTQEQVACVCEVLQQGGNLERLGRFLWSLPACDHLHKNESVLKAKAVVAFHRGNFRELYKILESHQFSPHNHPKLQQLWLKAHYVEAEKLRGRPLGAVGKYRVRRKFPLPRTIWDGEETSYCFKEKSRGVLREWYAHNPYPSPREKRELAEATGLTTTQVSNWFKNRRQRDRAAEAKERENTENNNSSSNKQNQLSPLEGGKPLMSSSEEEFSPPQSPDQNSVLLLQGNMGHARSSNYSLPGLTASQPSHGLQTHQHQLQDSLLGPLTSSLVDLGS
Source text: Its expression is low or undetectable in normal adult breast tissue but the gene is over-expressed in 50% of primary breast tumors and 90% of metastatic lesions. […] Similar to Six1, Eya2 is also not expressed in most normal adult tissues, but is reexpressed in cancers. The Six1-Eya interaction is essential for proliferation during embryonic development, and both Six1 and Eya2 have been independently implicated in the same types of cancer. Because Six1 and Eya2 are embryonic genes with little expression in adult tissues, inhibitors of their expression/activity are likely to have limited side effects. Our goal is to identify inhibitors of the Six1/Eya interaction for potential cancer therapy. To this end, we have developed a homogenous AlphaScreen assay targeting the Six1/Eya interaction. We performed a large scale HTS of the Molecular Libraries Small Molecule Repository (MLSMR) to identify inhibitors of the Six1/Eya interaction as potential anti-cancer therapeutics. Compounds identified can also be used as chemical probes to better understand the biological functions of Six1 and Eya. NIH Chemical Genomics Center [NCGC] NIH Molecular Libraries Probe Centers Network [MLPCN] MLPCN Grant: DA033147 Assay Submitter (PI): Rui Zhao, University of Colorado Denver
The first step of the 5 uL AlphaScreen assay is to dispense assay buffer (50 mM Tris, pH 8.0, 300 mM NaCl, 0.05% BSA, 0.02% Tween 20, 1 mM TCEP) into a Greiner 1536 white solid bottom microtiter plate (789175-F). Five microliters is added to Column 1, 4 uL is added to Column 2 and 3 uL is added to Columns 3 through 48. A 5X protein solution (250 nM GST-Six1 protein + 500 nM His-tagged Eya2 protein) is mixed and 1 uL is dispensed to Columns 3-48. Using a 1536 pintool, 23 nL of compound is transferred to the assay plate. A solution of 5X AlphaScreen beads is mixed (50 ug/mL Glutathione linked donor beads + Nickel chelated acceptor beads) and 1 uL is dispensed to Columns 2-48. The assay plate is incubated for one hour, with a lid, at 37 deg C in the dark. The plate is read using a Perkin Elmer Envision using an AlphaScreen protocol.
% is scaled to controls: 0 for no effect and ±100 for the full control effect.

Structure (SMILES) | activity change
CSCCC(NC(=O)c1ccco1)C(=O)Nc1cc(C)ccn1 (stereo not given) | -1.3%
Cc1nn(C)cc1C(=O)NNC(=S)Nc1ccc(Cl)cc1 | 0.473%
O=C1OCCOC2CCCc3oc(-c4ccccc4)c1c32 (stereo not given) | -10.5%
O=C(NCCCn1ccnc1)C(=O)NCC1OCCN1S(=O)(=O)c1cc(F)ccc1F (stereo not given) | -72.2% (active)
CCOc1cc(N2CCOCC2)c(OCC)cc1NC(=O)COC(=O)[C@H](Cc1c[nH]c2ccccc12)NC(C)=O | 0.0588%
Nc1nonc1-n1nnc(C(=O)N/N=C\c2ccncc2)c1CN1CCCCC1 | -5.55%
COc1ccc(NC(=O)CSc2ccc(-c3ccco3)nn2)c(OC)c1 | -14.2%
COc1cccc(/C=N/Nc2ncc(C(F)(F)F)cc2Cl)c1O | -91.7% (active)
Cc1cc(OCCOc2cccc3cccnc23)c(C)cc1Cl | -4.24%
Cc1cccc(N(C(=O)c2ccc(CN3CCOCC3)o2)C(C(=O)NC2CCCCC2)c2ccc(F)cc2)c1 (stereo not given) | 0%
C[C@H]1CN([C@@H](C)CO)C(=O)CCCn2nncc2CO[C@@H]1CN(C)Cc1ccc(Oc2ccccc2)cc1 | 13.9%
Cn1c(N)c(C(=O)COC(=O)c2cnc(Cl)c(Cl)c2)c(=O)n(C)c1=O | -92.3% (active)
CC1(C(=O)Nc2ccc3c(c2)OCCO3)CN(S(C)(=O)=O)CC(=O)N1Cc1cccc(F)c1 (stereo not given) | 6.88%
O=C(/C=C/[C@H]1O[C@@H](n2cnc3c(NC(=O)c4ccccc4)ncnc32)[C@H](O)[C@@H]1O)NCc1ccccc1 | -0.266%
Cc1cc([N+](=O)[O-])c(N2CCC[C@@H]2C(=O)O)c([N+](=O)[O-])c1 | 7.42%
O=S(=O)(c1ccc(F)cc1)N1CC=C(c2ccccc2)CC1 | 11.2%
COc1cc(C(=O)Nc2ncccc2C)ccc1OCC(=O)N1CCOCC1 | 7.15%
Oc1ccc2ccccc2c1N=Nc1nccs1 | -81.4% (active)
COc1ccc(/C=N/Nc2ncnc3sc4c(c23)CCCC4)cc1O | -78.1% (active)
CC(C)(C)Nc1nc(-c2ccccn2)nc2ccccc12 | -89.4% (active)
CCCc1nc2ccccc2n1C(C)C(=O)NC(C)(C)C (stereo not given) | -4.69%
O=C(CCC(=O)N/N=C/c1ccc(Br)o1)N/N=C/c1ccc(Br)o1 | 0.575%
Cc1cccc(-n2cnc(C(=O)NNC(=S)Nc3ccccc3)c2)n1 | -90.4% (active)
O=C(NCc1ccccn1)c1cnc2sccn2c1=O | -1.07%
CCOC(=O)c1c(C)oc2cc(Br)c(OCC(N)=O)cc12 | 5.69%
CCC(=O)Nc1ccc(C(=O)CSc2nnc(CNc3ccc(Cl)cc3)o2)cc1OC | -0.882%
Cc1cccc(NC(=O)c2cc(N3C(=O)CCC3=O)ccc2Cl)n1 | 3.08%
Nc1nonc1-n1nnc(C(=O)N/N=C/c2ccccc2O)c1CN1CCCC1 | -91.1% (active)

Structure (SMILES) | activity change
Cc1nc2ccccc2n1CC(=O)N/N=C/c1cccs1 | -11.4%
Cc1ccc2c(c1)c1ncnc(N3CCc4ccccc4C3)c1n2C | -7.75%
Cc1cccc(NC(=O)c2cccc(S(=O)(=O)N3CCCC3)c2)n1 | -10.7%
Cc1ccc(-c2cnc(C(O)c3cccc(C)c3C)[nH]2)cc1 (stereo not given) | -9.73%
Cc1ccc(Cn2cc(CN3CC(N4CCN(C)CC4)CS3(=O)=O)nn2)cc1 (stereo not given) | 2.69%
Cc1n[nH]c(=O)nc1N/N=C/c1cccs1 | -90.5% (active)
O=C(Oc1ccc(F)cc1)N1CCOCC1 | -1.89%
Nc1ncnc2c1ncn2[C@@H]1O[C@H](CNCc2cccn2-c2nccs2)[C@@H](O)[C@H]1O | 0.147%
O=C(CNC(=O)c1cccnc1)N/N=C/c1cc(Br)c(O)c(Br)c1 | -6.06%
CCN(CC)C(=O)CSc1nc2ccccc2o1 | 6.18%
COC(=O)C[C@@H]1C=C[C@@H](NC(=O)c2ccc3c(c2)OCO3)[C@@H](CO)O1 | -3.63%
O=S(=O)(NCCOc1cccc2cccnc12)c1ccc(F)cc1 | 6.83%
CCOC(=O)N1CCN(C(=O)COc2ccc3oc4c(c3c2)CCCC4)CC1 | -10.2%
Fc1ccccc1Cc1ccc(Cl)nn1 | 4.04%
Cc1nc2ccccc2nc1N/N=C/c1ccc(O)cc1O | -69.1% (active)
CC(=O)N1c2ccc(S(=O)(=O)N3CCC(C(=O)NCc4ccc(F)cc4)CC3)cc2CC1C (stereo not given) | -0.504%
O=C(COc1ccccc1F)Nc1nc(-c2ccccn2)cs1 | -84.1% (active)
CCOc1ccc(NC(=S)N2CCCCCC2)cc1 | -13.8%
Cc1ccc(S(=O)(=O)N(C)c2ccc(OCC(=O)OCc3ccc(C#N)cc3)cc2)cc1 | 5.43%
CC(=O)c1cc(CN2CCC(n3nccc3NC(=O)c3ccccc3Cl)CC2)cs1 | -1.64%
O=c1/c(=C/c2ccc(CNS(=O)(=O)c3ccccc3)o2)sc2n1CCN=2 | -74.2% (active)
CCCCc1c(-c2ccc(Br)cc2)ncn1CCc1ccccc1OC | -13.5%
Cc1nccn1-c1ccc(NC(=O)[C@H]2O[C@@H](n3ccc(=O)[nH]c3=O)[C@H](O)[C@@H]2O)cc1 | 1.11%
CCC(C(=O)NCc1ccccc1)n1c(Cc2cc(F)cc(F)c2)nc2ccccc21 (stereo not given) | -0.68%
COC(=O)c1ccc2nc(-c3cccc(Br)c3)c(Cc3ccccc3C(F)(F)F)n2c1 | -10.3%
Cc1cc(OCc2cc(C(=O)NCc3cc(C(C)C)no3)no2)cc(C)c1Cl | 14%
CCc1ccc(Oc2coc3cc(OC(=O)c4cc5ccccc5oc4=O)ccc3c2=O)cc1 | -6.39%
